# Source: PubChem BioAssay AID651899 (Broad Institute, 2012)
# Results with a measured potency or affinity are listed apart. Active and inactive are the calls of the source. How the calls were made is not given here.
# Test: cytotoxicity in HEK293 cells, dose response, cytotoxicity control, cell-based, plate reader, cherry-pick (AID 651899);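 further: cells exposed to compound for 48 hours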
# Details: series mostly up to 26 µM
SMILES,outcome,"activity change, negative = cytotoxicity"
COC(=O)C1=C(C)Nc2sc(C(N)=O)c(N)c2C1c1ccncc1 (stereo not drawn),inactive,
O=C(Nc1ncc2c(n1)CC(c1ccccc1)CC2=O)c1ccco1 (stereo not drawn),inactive,
O=C(Nc1ccc(N2CCOCC2)c(Cl)c1)c1cccnc1,inactive,
O=C(c1ccncc1)N1CC[C@H]2[C@H](CO)Nc3ccc(Br)cc3[C@H]21,inactive,
O=C(Cc1ccccc1)N1CC[C@@H]2[C@H]1c1cc(Br)ccc1N[C@@H]2CO,inactive,
COc1cc(-c2n[nH]c(=S)n2C(C)c2ccccc2)cc(OC)c1OC (stereo not drawn),inactive,
Cc1ccc(NC(=O)CSc2nc(=O)n(CCCN3CCOCC3)c3c2CCCC3)cc1F,inactive,
Cc1nc2nc(SCC(=O)NCCCN3CCOCC3)nn2c(C)c1Cc1ccccc1,inactive,
O=C(O)CCS(=O)(=O)c1nc(-c2cccs2)cc(C(F)(F)F)n1,inactive,
O=C(CSc1nncs1)N1c2ccccc2Sc2ccccc21,inactive,
Nn1c(SC/C=C/c2ccccc2)nnc1-c1cccnc1,inactive,
CCOC(=O)c1c(N)sc(C(N)=O)c1C,inactive,
O=C(N[C@@H]1CC[C@H](CCn2cc(-c3cccnc3)nn2)O[C@@H]1CO)c1ccccc1F,inactive,
Cc1ccc(S(=O)(=O)N(C)C)cc1NC(=O)CSc1nncs1,inactive,
O=C(Nc1ncc2c(n1)CC(c1ccco1)CC2=O)c1ccco1 (stereo not drawn),,20% [at 6 µM] (inactive)
COc1ccc(NC(=O)c2cnc(C)cn2)cc1-n1cnnn1,inactive,
CCOC(=O)C1CCN(C(=O)Nc2ccc3snnc3c2)CC1,inactive,
CCCN1CCN(C(=O)C2CCN(c3nnc(C)c4c(C)n(-c5ccc(C)cc5)nc34)CC2)CC1,inactive,
